Reference: PubChem BioAssay (Tox21)
Records with an inconclusive call do not appear. The source made the active and inactive calls. Unless noted, calls follow the shape of the dose curve; as a rule, active = well fitted curve in the direction sought with a large enough effect in the repeat runs; inconclusive = weak or mixed curves; inactive = no such curve, though single readings can be large; an effect the other way counts as inactive or inconclusive.

What was measured:
[1] = qHTS assay to identify small molecule agonists of the peroxisome proliferator-activated receptor delta (PPARd) signaling pathway - cell viability counter screen (AID 743211); also: nearly all actives have a fitted effect of over 55% in size
Procedure, shortened: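 PPARd-bla HEK293H cells (UAS-beta-lactamase reporter) were treated with compounds for 17 h at 37 C. Viability was then read in the same wells by CellTiter-Glo luminescence after 30 min at room temperature.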

[2] = qHTS assay to identify small molecule antagonists of the peroxisome proliferator-activated receptor delta (PPARd) signaling pathway - cell viability counter screen (AID 743213); also: nearly all actives have a fitted effect of over 50% in size
Procedure, shortened: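 Cytotoxicity counter screen: CellTiter-Glo luminescence read 30 min after addition, in the same wells as the reporter assay. There, PPARd UAS-bla HEK293H cells (3000/well) were treated 17 h at 37 C with compound and 300 nM L165041.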

[3] = molecular target: Peroxisome proliferator-activated receptor delta (Homo sapiens) (UniProt Q03181); experiment: qHTS assay to identify small molecule antagonists of the peroxisome proliferator-activated receptor delta (PPARd) signaling pathway (AID 743215; active = well fitted inhibition curve with a large enough effect in the signal ratio in the repeat runs, not every such curve was filed as active; the % refers to the signal ratio;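 also: cells stimulated with agonist L165041 at 300 nM final during compound exposure; series mostly up to about 62 µM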)
Procedure, shortened: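 PPARd UAS-bla HEK293H cells were pre-incubated 5 h at 37 C, then given test compounds in DMSO plus agonist L165041 (300 nM final). After 17 h at 37 C, beta-lactamase FRET substrate was added; fluorescence read after 2 h at room temperature.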

[4] = qHTS assay to identify small molecule agonists of the farnesoid-X-receptor (FXR) signaling pathway - cell viability counter screen (AID 743218); also: nearly all actives have a fitted effect of over 45% in size
Procedure, shortened: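 FXR-UAS-bla HEK 293T cells, plated 5 h at 37 C, were exposed to compounds for 16 h at 37 C. CellTiter-Glo was then added to the same wells as the bla readout; luminescence read after 30 min at room temperature.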

[5] = qHTS assay to identify small molecule antagonists of the farnesoid-X-receptor (FXR) signaling pathway - cell viability counter screen (AID 743221; active = well fitted cell-killing curve with a large enough effect in the repeat runs, not every such curve was filed as active; also: nearly all actives have a fitted effect of over 50% in size)
Procedure, shortened: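 FXR-UAS-bla HEK 293T cells were treated with test compounds plus chenodeoxycholic acid (50 uM final) for 16 h at 37 C. Cell viability in the same wells was then read as CellTiter-Glo luminescence after 30 min at room temperature.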

[6] = molecular target: Vitamin D3 receptor (Homo sapiens) (UniProt P11473); experiment: qHTS assay to identify small molecule agonists of the vitamin D receptor (VDR) signaling pathway (AID 743222; calls by dose curve)
Procedure, shortened: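 VDR-bla cells were plated 4 h at 37C/5% CO2, then exposed to compounds in DMSO for 16 h. After LiveBLAzer B/G FRET substrate addition and 2 h at room temperature, beta-lactamase reporter fluorescence was read.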

[7] = molecular target: Vitamin D3 receptor (Homo sapiens) (UniProt P11473); experiment: qHTS assay to identify small molecule antagonists of the vitamin D receptor (VDR) signaling pathway (AID 743223; active = well fitted inhibition curve with a large enough effect in the signal ratio in the repeat runs, not every such curve was filed as active; the % refers to the signal ratio)
Procedure, shortened: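 VDR-bla cells were plated, incubated 4 h at 37C, then given compound and 1alpha,25-dihydroxyvitamin D3 (3 nM final). After 16 h at 37C, LiveBLAzer B/G FRET substrate was added for 2 h at room temperature and fluorescence read.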

[8] = qHTS assay to identify small molecule agonists of the vitamin D receptor (VDR) signaling pathway - cell viability counter screen (AID 743224); also: series mostly up to about 63 µM; nearly all actives have a fitted effect of over 50% in size
Procedure, shortened: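 VDR-bla cells were preincubated 4 h at 37C/5% CO2, then exposed to compounds for 16 h. After the 2 h room-temperature bla FRET read, CellTiter-Glo was added to the same wells and luminescence read after 30 min.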

[9] = qHTS assay to identify small molecule antagonists of the vitamin D receptor (VDR) signaling pathway - cell viability counter screen (AID 743225); also: nearly all actives have a fitted effect of over 50% in size
Procedure, shortened: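 VDR-bla HEK 293T cells, 4 h pre-incubation at 37C, then compound plus 1-alpha,25-dihydroxyvitamin D3 (3 nM final) for 16 h. After the beta-lactamase FRET read, CellTiter-Glo was added to the same wells; luminescence after 30 min at room temperature.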

[10] = qHTS assay to identify small molecule agonists of the NFkB signaling pathway - cell viability counter screen (AID 1159515; calls by dose curve; also: series mostly up to about 61 µM; nearly all actives have a fitted effect of over 55% in size)
Procedure, shortened: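 NFkB-bla ME-180 cells, 2,000/well, were plated overnight at 37 C, 5% CO2, then exposed to compounds in DMSO for 5 hr. After the bla FRET read, CellTiter-Glo was added to the same wells; luminescence was read after 30 min at room temperature.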

[11] = qHTS assay to identify small molecule agonists of the endoplasmic reticulum stress response signaling pathway (AID 1159516; active = well fitted activation curve with a large enough effect in the signal ratio in the repeat runs, not every such curve was filed as active; the % refers to the signal ratio)
Procedure, shortened: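 CellSensor ESRE-bla HeLa cells, carrying a beta-lactamase reporter driven by the ER stress response element, were plated overnight and exposed to compounds for 5 hr at 37 C. Reporter activity was read as FRET substrate fluorescence after 2 hr at room temperature.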

[12] = qHTS assay to identify small molecule antagonists of the retinoid-related orphan receptor gamma (ROR-gamma) signaling pathway - cell viability counter screen (AID 1159520); also: nearly all actives have a fitted effect of over 50% in size
Procedure, shortened: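 Cytotoxicity was read from cellular ATP (CellTiter-Glo luminescence) after 16 hr at 37 C with 1 uM doxycycline induction. The inducer was added 2 hr after compound transfer to Tet-on ROR gamma CHO cells.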

[13] = molecular target: Nuclear receptor ROR-gamma (Homo sapiens) (UniProt P51449); experiment: qHTS assay to identify small molecule antagonists of the retinoid-related orphan receptor gamma (ROR-gamma) signaling pathway (AID 1159521)
Procedure, shortened: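 Tet-on RORγ CHO cells carrying a ROR response element–luciferase reporter were pretreated with compounds for 2 h, then induced with 1 uM (final) doxycycline hyclate for 16 h at 37 C. Antagonism was read as decreased ONE-Glo luminescence.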

[14] = qHTS assay to identify small molecule agonists of the AP-1 signaling pathway - cell viability counter screen (AID 1159525; calls by dose curve; also: nearly all actives have a fitted effect of over 55% in size)
Procedure, shortened: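 Luminescent ATP readout (Cell Titer Glo, 30 min RT), normalised to DMSO and tetra n-octyl ammonium bromide controls. Cells were ME-180 AP-1-bla in 0.5% dialyzed FBS Opti-MEM, with a 5 h, 37 °C compound exposure.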

[15] = qHTS assay to identify small molecule agonists of the AP-1 signaling pathway (AID 1159526; calls by dose curve)
[16] = molecular target: Retinoic acid receptor RXR-alpha (Homo sapiens) (UniProt P19793); experiment: qHTS assay to identify small molecule agonists of the RXR signaling pathway (AID 1159527; calls by dose curve; also: nearly all actives have a fitted effect of over 35% in size)
Procedure, shortened: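 GeneBLAzer RXR-alpha-UAS-bla HEK 293T cells in medium with 2% charcoal-stripped FBS, pre-incubated 5 hr at 37 C, then exposed to compounds 16 hr. Beta-lactamase reporter read by FRET substrate, 2 hr room temperature, 460/530 nm emission.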

[17] = molecular target: Peroxisome proliferator-activated receptor delta (Homo sapiens) (UniProt Q03181); experiment: qHTS assay to identify small molecule agonists of the peroxisome proliferator-activated receptor delta (PPARd) signaling pathway (AID 743212; calls by dose curve)
Procedure, shortened: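 HEK293H UAS-bla reporter cells, human PPARd system; compounds delivered in DMSO after 5 h plating, then at 37 C. Beta-lactamase FRET read, 2 h RT substrate step.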

[18] = molecular target: Bile acid receptor (Homo sapiens) (UniProt Q96RI1); experiment: qHTS assay to identify small molecule antagonists of the farnesoid-X-receptor (FXR) signaling pathway (AID 743217; active = well fitted inhibition curve with a large enough effect in the signal ratio in the repeat runs, not every such curve was filed as active; the % refers to the signal ratio)
Procedure, shortened: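 FXR-UAS-bla HEK 293T cells pre-incubated 5 h at 37 °C, then exposed to compounds with chenodeoxycholic acid (50 uM final) for 16 h at 37 °C. Beta-lactamase reporter read by LiveBLAzer B/G FRET substrate fluorescence after 2 h at room temperature.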

[19] = molecular target: Bile acid receptor (Homo sapiens) (UniProt Q96RI1); experiment: qHTS assay to identify small molecule agonists of the farnesoid-X-receptor (FXR) signaling pathway (AID 743220; active = well fitted activation curve with a large enough effect in the signal ratio in the repeat runs, not every such curve was filed as active; the % refers to the signal ratio)
Procedure, shortened: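 Beta-lactamase reporter under UAS control in GeneBLAzer FXR HEK 293T cells (5000/well) measured with LiveBLAzer FRET substrate after 2 h at room temperature. Compound exposure lasted 16 h at 37C.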

Measured: Potency

Retinoic acid receptor RXR-alpha (Homo sapiens), sequence (P19793 whole entry, looked up): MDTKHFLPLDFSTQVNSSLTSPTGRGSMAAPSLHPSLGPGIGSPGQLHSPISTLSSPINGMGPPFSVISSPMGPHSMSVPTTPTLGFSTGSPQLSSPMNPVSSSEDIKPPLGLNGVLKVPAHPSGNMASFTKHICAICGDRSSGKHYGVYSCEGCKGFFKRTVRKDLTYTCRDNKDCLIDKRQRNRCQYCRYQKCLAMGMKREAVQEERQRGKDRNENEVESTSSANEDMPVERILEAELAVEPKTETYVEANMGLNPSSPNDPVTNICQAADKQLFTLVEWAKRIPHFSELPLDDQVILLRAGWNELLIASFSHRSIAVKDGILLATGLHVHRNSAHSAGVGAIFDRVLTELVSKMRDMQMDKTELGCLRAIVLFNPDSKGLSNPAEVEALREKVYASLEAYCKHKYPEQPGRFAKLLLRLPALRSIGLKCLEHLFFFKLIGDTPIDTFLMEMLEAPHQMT
Peroxisome proliferator-activated receptor delta (Homo sapiens), sequence (Q03181 whole entry, looked up): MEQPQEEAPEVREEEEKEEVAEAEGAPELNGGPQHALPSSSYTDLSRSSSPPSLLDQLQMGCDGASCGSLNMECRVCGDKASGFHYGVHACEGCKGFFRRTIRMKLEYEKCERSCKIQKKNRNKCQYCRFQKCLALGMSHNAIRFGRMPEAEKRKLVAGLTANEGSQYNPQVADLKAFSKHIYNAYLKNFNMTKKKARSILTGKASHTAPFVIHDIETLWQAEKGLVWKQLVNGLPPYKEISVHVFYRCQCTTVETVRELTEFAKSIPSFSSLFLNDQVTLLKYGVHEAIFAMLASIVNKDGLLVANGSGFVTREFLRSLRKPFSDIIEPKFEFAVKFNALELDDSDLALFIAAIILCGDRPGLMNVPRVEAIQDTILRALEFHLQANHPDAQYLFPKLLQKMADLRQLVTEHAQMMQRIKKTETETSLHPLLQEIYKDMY
Vitamin D3 receptor (Homo sapiens), sequence (P11473 whole entry, looked up): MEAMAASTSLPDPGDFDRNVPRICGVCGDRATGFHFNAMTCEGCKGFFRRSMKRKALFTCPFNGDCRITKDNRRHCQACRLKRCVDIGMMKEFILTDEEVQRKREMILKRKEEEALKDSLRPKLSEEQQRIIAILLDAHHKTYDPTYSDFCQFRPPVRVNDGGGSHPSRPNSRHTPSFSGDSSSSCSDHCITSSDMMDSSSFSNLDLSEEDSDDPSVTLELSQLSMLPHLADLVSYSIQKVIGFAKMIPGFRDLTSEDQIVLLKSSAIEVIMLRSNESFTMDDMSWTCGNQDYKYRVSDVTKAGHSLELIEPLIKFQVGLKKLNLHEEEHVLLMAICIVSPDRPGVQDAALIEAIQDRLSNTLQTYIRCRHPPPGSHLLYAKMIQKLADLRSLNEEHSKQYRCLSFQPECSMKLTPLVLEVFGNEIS
Bile acid receptor (Homo sapiens), sequence (Q96RI1 whole entry, looked up): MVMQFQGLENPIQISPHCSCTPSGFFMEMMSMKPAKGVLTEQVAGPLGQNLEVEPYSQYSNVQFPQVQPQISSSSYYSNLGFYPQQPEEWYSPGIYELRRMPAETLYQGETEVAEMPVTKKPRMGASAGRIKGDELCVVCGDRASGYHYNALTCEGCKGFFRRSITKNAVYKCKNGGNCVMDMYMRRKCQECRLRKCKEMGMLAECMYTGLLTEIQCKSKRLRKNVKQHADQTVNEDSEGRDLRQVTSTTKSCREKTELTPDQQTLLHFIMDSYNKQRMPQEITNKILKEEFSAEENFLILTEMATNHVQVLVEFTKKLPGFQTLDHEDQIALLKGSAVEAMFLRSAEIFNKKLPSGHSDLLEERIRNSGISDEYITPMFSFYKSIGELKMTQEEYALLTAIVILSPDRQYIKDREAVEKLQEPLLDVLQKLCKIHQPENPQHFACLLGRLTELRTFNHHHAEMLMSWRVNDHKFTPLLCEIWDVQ

CCCC[P+](C)(CCCC)CCCC
not listed: [17] | [18] | [19]
inactive: all other assays above

CCCCCCOC(=O)C(C)CC (stereo not drawn)
not listed: [2] | [6] | [7] | [19]
inactive: all other assays above

CCCC(=O)OCCc1ccccc1
not listed: [5] | [7] | [18] | [19]
inactive: all other assays above

COC(=O)c1ccccc1C
not listed: [2] | [6] | [7] | [17] | [18]
inactive: all other assays above

OC[C@@H](O)[C@@H](O)CO
not listed: [2] | [6] | [7] | [18] | [19]
inactive: all other assays above

O=[N+]([O-])c1ccc(F)c(Cl)c1
not listed: [3] | [17] | [19]
inactive: all other assays above

O=C(/C=C/c1ccc(O)c(O)c1)O[C@@H](C(=O)O)[C@@H](OC(=O)/C=C/c1ccc(O)c(O)c1)C(=O)O
not listed: [2] | [6] | [9] | [17] | [18]
inactive: all other assays above

NC(=O)c1cccc([N+](=O)[O-])c1
not listed: [1] | [6] | [7] | [17] | [18] | [19]
inactive: all other assays above

Cc1ccc(C)cc1
not listed: [1] | [2] | [3] | [5] | [6] | [7] | [18] | [19]
inactive: all other assays above
